Assay results from PubChem BioAssay (NCI).
The panel holds about 83,000 compounds, 20% with a hit somewhere; the sample as a whole holds those more often.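 The endpoint reported here, percent growth, reads 100 for growth as untreated, 0 for no net growth and -100 for all cells dead.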 Values without a mark were called inactive. The source made the active and inactive calls. How the source made its calls: active means growth percent below 10; inactive means the rest.

Columns and labels:
Experiment in all cases: NCI-60 one-dose screen, 48 h (100 = growth as untreated, 0 = no growth, -100 = all killed)
Conditions in all cases: 10 µM unless noted
RPMI-8226 leukemia = system: RPMI-8226 leukemia
OVCAR-8 ovarian = system: OVCAR-8 ovarian
OVCAR-5 ovarian = system: OVCAR-5 ovarian
OVCAR-4 ovarian = system: OVCAR-4 ovarian
SK-OV-3 ovarian = system: SK-OV-3 ovarian
IGROV1 ovarian = system: IGROV1 ovarian
OVCAR-3 ovarian = system: OVCAR-3 ovarian
HS 578T breast = system: HS 578T breast
NCI/ADR-RES ovarian = system: NCI/ADR-RES ovarian
T-47D breast = system: T-47D breast
BT-549 breast = system: BT-549 breast
MDA-MB-435 melanoma = system: MDA-MB-435 melanoma
SW-620 colon = system: SW-620 colon
HCT-116 colon = system: HCT-116 colon
HCC-2998 colon = system: HCC-2998 colon
MCF7 breast = system: MCF7 breast
KM12 colon = system: KM12 colon

Row | SMILES | growth (RPMI-8226 leukemia) | growth (OVCAR-8 ovarian) | growth (OVCAR-5 ovarian) | growth (OVCAR-4 ovarian) | growth (SK-OV-3 ovarian) | growth (IGROV1 ovarian) | growth (OVCAR-3 ovarian) | growth (HS 578T breast) | growth (NCI/ADR-RES ovarian) | growth (T-47D breast) | growth (BT-549 breast) | growth (MDA-MB-435 melanoma) | growth (SW-620 colon) | growth (HCT-116 colon) | growth (HCC-2998 colon) | growth (MCF7 breast) | growth (KM12 colon)
1 | COc1ccc2nc(-c3ccc(-c4noc(-c5ccc(Cl)cc5)n4)cc3)[nH]c2c1 | 101% | 74.1% | 92.6% | -25.9% (active) | 90.7% | 78.1% | 64.9% | 62.1% | 47.1% | 67.3% | 74.8% | 60.2% | 49.6% | 51.3% | 93.6% | – | –
2 | N/C(=C\C(=O)n1nc(-c2ccccc2)cc1N)c1ccccc1 | 42.8% | 60.6% | 70.9% | 72% | 65.5% | 16.5% | 20.2% | -6.87% (active) | 17% | 47% | 30.1% | -0.658% (active) | 36.1% | 27.4% | 43.9% | 35% | 30%
3 | Nc1nc(N)c2cc(NCc3ccc(Cl)c(Cl)c3)ccc2n1 | -42% (active) | -78.8% (active) | -92.5% (active) | -86.9% (active) | -99.7% (active) | -58.8% (active) | -95.3% (active) | -48.6% (active) | – | -81.3% (active) | 46.3% | -68.1% (active) | -77.4% (active) | -88.2% (active) | -85.9% (active) | -72.8% (active) | -94.4% (active)
4 | O=C1Nc2ccc(Cl)cc2/C1=C\c1c(-c2ccc(F)cc2)nc2ccccn12 | 70.4% | 22% | 37% | -69.7% (active) | -52.1% (active) | 20.6% | -70.4% (active) | 1% (active) | -37% (active) | 9.64% (active) | 15.7% | -34.5% (active) | 8.89% (active) | -78.7% (active) | 44.7% | -9.38% (active) | -32.1% (active)
5 | COc1ccc(/C(C)=N/NC(=O)c2ccc(S(C)(=O)=O)cc2)cc1OC | 130% | 110% | 106% | 97.7% | 88.4% | – | 113% | 100% | 113% | 82.6% | 96% | 112% | 103% | 84.7% | 104% | 92.9% | 103%
6 | CS(=O)(=O)c1ccc(C(=O)N/N=C/c2cccc3ccccc23)cc1 | 87.7% | 83.9% | 109% | 113% | 78.1% | 63.3% | 67.8% | 85.1% | 73.5% | 85.3% | 87.6% | 17.1% | 63.2% | 61.8% | 84.5% | – | 50.8%
7 | CCOC(=O)Nc1ccc2nc(N3CCCCCC3)sc2c1 | 19.5% | 32.7% | 65.7% | 57.5% | 5.7% (active) | 49.8% | -20.5% (active) | 43.7% | 0.974% (active) | 41.6% | 65.7% | 7.4% (active) | 24.5% | 27.9% | 50.3% | – | 21.6%
8 | CCn1c(=O)c(C(=O)NCCCO)c(O)c2ccccc21 | 122% | 103% | 116% | 100% | 115% | – | 155% | 92.1% | 111% | 106% | 150% | 106% | 106% | 104% | 139% | 95.2% | 120%
